# Rows were chosen to be rich in hits. Some 17% of all compounds tested hit in one or more screens of this group.
# TDP1 cell CPT = growth inhibition of DT40 Tdp1-/-;hTDP1 cells with camptothecin (screen for TDP1 inhibitors). chicken DT40 Tdp1-/-;hTDP1 cells + 20 nM CPT, ATP luminescence, 48 h. Potency, µM (doses to about 46.2 µM), without a hit: at the top dose activity change, negative = growth inhibition, hits mostly inhibitors. 12% of 420,000 active; also: % is scaled to controls: 0 for no effect and ±100 for the full control effect; nearly all actives have a fitted effect of over 55% in size
#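 Chicken DT40 Tdp1-/- cells complemented with human TDP1, 400 cells/well, exposed to compounds plus 20 nM camptothecin for at least 48 h at 37 C; viability read as ATP content by CellTiter-Glo luminescence.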
# TDP1 inh = blocks human tyrosyl-DNA phosphodiesterase 1 | Potency, µM (series often up to 130 µM), inactives show top-dose activity change, negative = inhibition, most hits filed as inhibitors | recombinant TDP1, AlphaScreen DNA substrate cleavage | AID 485290 | 0.28% of 350,000 active | Q9NUW8; also: % is scaled to controls: 0 for no effect and ±100 for the full control effect; nearly all actives have a fitted effect of over 40% in size
#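 Tdp1 1 nM final; 15 min RT w/ cpd; substrate 15 nM, 5 min; beads 10 ug/ml, 10 min; AlphaScreen read. Neg ctrl: no enzyme.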
# TDP1 cell noCPT = qHTS for Inhibitors of human tyrosyl-DNA phosphodiesterase 1 (TDP1): qHTS in cells in absence of CPT; DT40 Tdp1-/- hTDP1 cells, no CPT, ATP luminescence, 48 h; Potency, µM (series often up to 46.2 µM), for inactives: top-dose activity change, negative = growth inhibition, most hits filed as inhibitors; 15% of 420,000 active; AID 686978, 2013; also: % is scaled to controls: 0 for no effect and ±100 for the full control effect; nearly all actives have a fitted effect of over 55% in size
#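 Chicken DT40 Tdp1-/- cells complemented with human TDP1, screened without camptothecin (DMSO vehicle only), 400 cells/well. Compounds pin-transferred, cells incubated at 37 °C for at least 48 hr. Growth read as ATP-dependent luminescence (CellTiter-Glo, 30 min at RT).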
# ClpP mod = qHTS Assay for Activators of ClpP; Potency, µM (doses to about 57.5 µM), without a hit: top-dose activity change, negative = active; purified B. subtilis ClpP, FRET peptide cleavage, 20 min; 1.9% of 340,000 active; ATP-dependent Clp protease proteolytic subunit (Bacillus subtilis (strain 168)), P80244; active = well fitted falling curve with a large enough effect; inconclusive = small, poorly fitted or top-dose-only effect; inactive = no such curve, though single readings can be large or run the other way; also: the source files actives as falling curves though it sought activators and does not explain the sign; nearly all actives have a fitted effect of over 65% in size
# Target sequence (P80244 whole entry, looked up): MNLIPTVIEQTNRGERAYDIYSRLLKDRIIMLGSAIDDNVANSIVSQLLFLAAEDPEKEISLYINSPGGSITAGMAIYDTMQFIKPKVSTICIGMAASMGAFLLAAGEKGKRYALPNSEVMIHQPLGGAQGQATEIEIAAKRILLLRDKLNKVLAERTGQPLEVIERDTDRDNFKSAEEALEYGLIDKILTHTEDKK
#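 Purified B. subtilis ClpP, 10 microg/mL final in Tris/HCl pH8 with KCl, BSA, glycerol and Tween-20, cleaved an Abz/nitrotyrosine-quenched decapeptide. Fluorescence (ex 320, em 430) was read at 0 and 20 min at room temperature. Delta was normalized to 5.8 microM ADEP and DMSO/no-enzyme controls.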
# Active calls of the source: *; ? = inconclusive; . = no result shown; [ ] = another dose, or the depositor's remark. Unless noted, calls follow the shape of the dose curve; as a rule, active = well fitted curve in the direction sought with a large enough effect; inconclusive = small, poorly fitted or top-dose-only effect, or another doubt; inactive = no such curve, though single readings can be large; an effect the other way counts as inactive or inconclusive. Potency is read from the fitted curve at half-maximal effect.
SMILES,TDP1 cell CPT,TDP1 inh,TDP1 cell noCPT,ClpP mod
COc1ccc(-c2nn(-c3ccccc3)cc2/C=N/N2C(=O)CSC2=S)cc1,18µM*,10%,16µM*,2%
COc1ccc(Br)cc1CN(C)CC(=O)Nc1ccccc1Cl,-29%,-3%,?,28µM*
CCOC(=O)c1c(C)[nH]c(C)c1S(=O)(=O)N(C)CC(=O)N1CCN(c2ccc(Cl)cc2)CC1,15µM*,11%,?,1%
CC1C(=O)N(Cc2ccc([N+](=O)[O-])cc2)c2ccccc2N1C(=O)C1CC1 (stereo unspecified),?,9%,?,.
Cc1nc2cc(-c3ccc(Cl)cc3)nn2c(NCCN(C)C)c1C,7.3µM*,-2%,7.3µM*,.
N#C/C(=C(/O)c1ccc(Cl)cc1)c1nc2ccccc2[nH]1,-2%,.,12%,.
COc1ccc(S(=O)(=O)N2CCC(C(=O)Nc3ccc(S(=O)(=O)N4CCCC4)cc3)CC2)cc1OC,?,.,29µM*,.
O=C(NC(=S)Nc1ccccc1C(=O)O)c1cncc(Br)c1,?,.,?,0%
O=c1cc2ncc(-n3cc([N+](=O)[O-])cn3)cn2[nH]1,10%,8.9µM*,-7%,1%
CCc1ccc(Nc2ncc3c(n2)CC(c2ccc(OC)cc2)CC3=O)cc1 (stereo unspecified),?,3%,16µM*,-25%
COc1ccc(CNCc2c(O)c(Cl)cc3c(C)c(C)c(=O)oc23)c(OC)c1,17%,.,-2%,-1%
CC(=O)N1CC(c2ccccc2)C(c2ccc(Cl)cc2)=N1 (stereo unspecified),?,5%,?,?
Cc1cn2c(=O)cc(COc3ccc(NC(=O)c4ccc(C(C)(C)C)cc4)cc3)nc2s1,?,4%,?,-2%
Cc1cc(NC(=O)Cn2nc(-c3cccs3)ccc2=O)cc(C)c1Br,29µM*,0%,29µM*,.
Cc1csc(-c2nc3ccccc3n2C(C(=O)Nc2c(C)cccc2C)C2CC2)c1 (stereo unspecified),?,.,?,5%
COc1cc2[nH]c(C(=O)Nc3ccc4c(c3)OCCO4)cc2c(OC)c1OC,16µM*,7%,?,.
COc1ccc2nc(-c3ccco3)c(-c3ccco3)nc2c1,18µM*,.,?,-14%
OC(CN1C=CCc2ccccc21)c1ccc(Cl)cc1Cl (stereo unspecified),?,.,?,-15%
CC(=O)c1cc(C)oc1C,.,7%,.,.
Cc1ccc(CNC(=O)c2ccc3c(=O)c(O)c(-c4ccc(C)cc4)[nH]c3c2)cc1,4.1µM*,5%,6.5µM*,-16%
Nc1ncnc2c1ncn2[C@@H]1O[C@@H](CO)[C@H](O)[C@H]1O,.,8%[21 µM],.,.
Cc1cc2oc3ccc(NCCCN4CCOCC4)cc3c(=O)c2cc1C,10µM*,.,13µM*,0%
CC(=O)N1CCc2c(sc3nc(SCC(C)C)n(-c4ccc(F)c(Cl)c4)c(=O)c23)C1,?,1%,?,0%
CCOc1ccccc1NC(=O)CSC1=Nc2ccccc2C2=NC(CC(=O)NC3CCCCC3)C(=O)N12 (stereo unspecified),21µM*,0%,21µM*,-2%
COc1ccc(N=C2SC(C(=O)N3CCN(c4ccccc4)CC3)CC(=O)N2C)cc1 (stereo unspecified),-28%,.,-17%,1%
CCOC(=O)C1CCN(c2cc3c(cc2NC(=O)c2ccccc2Br)n(C)c(=O)n3C)CC1,?,8%,18µM*,-1%
COc1ccc(C(=O)NCC(c2cccnc2)N2CCc3ccccc3C2)cc1OC (stereo unspecified),16µM*,13%,?,1%

# Assay outcomes: PubChem BioAssay, National Center for Advancing Translational Sciences (NCATS)
